We go through 109 sequences from PubChem BioAssay AID1347426 (Functional Genomics Laboratory (NCATS/FGL), 2020).

About 1,400 (4.5%) of roughly 31,000 sequences were called active. Many of the other results were omitted from the sample, so actives are more common in it than they were. Values without a mark were called inactive.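 The calls were made as follows: active = median seed-adjusted z-score above 1 or below -1; inactive = the rest.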

This experiment in a line: Novel Modifiers of Survival Motor Neuron (SMN) Protein: Gene Identification via Genome-wide siRNA Screen.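 Also: luminescence tracks full-length SMN protein made from the SMN2 reporter.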 As to conditions: HEK293T SMN2-luciferase reporter, siRNA knockdown, 72 h; actives lie on both sides. An outline of the steps: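 siRNA screen, 10418 genes ×3 siRNAs; 1 pmol/well, lipid reverse transfection into HEK293T SMN2-luc reporter line. 72 h, 37 °C, 5% CO2; ONE-Glo readout. Data: neg-ctrl normalized, log10, MAD; hit = MAD >1.0 or < -1.0.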
(In general: Reporter assays use an easily measured gene product as a stand-in for the process of interest.)
As for GGACCACAAUGUACGGAAATT against ATP13A5, the median seed-adjusted z-score is 0.241. The figure for GAGCGAGACAUAAAAUAUUTT against ZNF257 is 0.306. Next, GAAUCUUGCCCGUCUAUAATT against RSC1A1: 0.438; GGUGGAGGACCAAACAGAATT against MGAT4B: 0.0142. As for GAAUCAUAAUCGCUCCUUUTT against SPRR1A, the median seed-adjusted z-score is -0.0536. As to GCACUUUAGAAUCACACGATT against TRMT6, the median seed-adjusted z-score was 0.069. Next, AGUAAUAGUUCAAACCUUUTT against ZNF664: 1.08 (active); GGAACAUCAUUCUACCCAATT against KIF15: -0.873; CGGAUGUUCUUUACACUAUTT against HNRNPL: 1.04 (active). On to GCCUCUAAGUCUCGAGGAATT against TRPM3, for which the median seed-adjusted z-score was -0.633. Next, GGGACUUCAUGUUCGAGCATT against DNAI2: 0.12. Next, CGUUGUUUUUGAGCACGUUTT against LMBR1: 0.236.

Consider CCGGAAAUUUGGGACGCAATT against DHX58, for which the median seed-adjusted z-score is -0.302. Next, GGCUUGAAGUAUGGAAAAATT against QRICH1: -1.04 (active). The figure for GGAUGUCACUGUUUCUGGATT against CLIC6 is -0.00828. For the sequence CGAUGAAGGGUUCCGAUUATT against CR1, the median seed-adjusted z-score is 0.143. The figure for GUGGUUUCUUGAUCUGAAATT against HSDL2 is -0.0717; for GCAAGUGAAUAUGCGGAUATT against SNRPE it is -2.77 (active). GCAGUAUAUUACAAACAAATT against NAT2: the median seed-adjusted z-score was -0.0495. As to GGCAAAAAGCUGACUGAGATT against GPD1, the median seed-adjusted z-score was 0.558. Next, GGUGCUCUCGGUUGCACAATT against U2AF1: 2.08 (active); GCAAGACUUUUGGUCGAAATT against ZNF816A: 0.39.

Regarding CCAGGCUAUCUUUCCGAUATT against PTPN3, the median seed-adjusted z-score was -0.535. Next, CCACCAACGAAUACGUCUATT against PRKCSH: -0.0512.

As for GAGACAACCUGCAACGACATT against GDI1, the median seed-adjusted z-score was 0.198.

Take GCCUUCUCCCUAUUUGAUATT against CALM1: the median seed-adjusted z-score was 0.355.

As for CAAGGGUAUUAUUCGAGUUTT against PPP1R3A, the median seed-adjusted z-score is -0.241. Next, GCUCAUCCCUGUGCAUGGUTT against LY6G5B: -1.29 (active); CCCAAUUCAGAUUACUACATT against POLN: -0.129; GGGAUCAACUUAGAAGAGATT against POU6F1: 0.978. Next, GACCGUUCACUGUACAACATT against FUT9: 0.0444. The figure for GCCUUAAAAAGCACCAAAATT against ZNF16 is 0. Consider GUAUGCUCCCGAUCAAGUATT against APOBEC3A, for which the median seed-adjusted z-score is 0.467.

Consider GCCUUGCUGUUAAAGGGCATT against PARP2, for which the median seed-adjusted z-score was -0.366. The figure for GCAAUGCACUGACGGAUAUTT against EFEMP1 is 0.0157; for UCUCAGAUCUCUUCCCAGATT against ROBO4 it is -0.431. The figure for GGAUCACGAUGAAGACAAATT against CTSL3 is 1.07 (active); for CUAUCACUGUCUCAAGUCATT against ITGA10 it is 0.378.

With GAGACUGCACAACACGAUATT against TMEM11, the median seed-adjusted z-score is -0.00121. For the sequence CAUACUUUUUGGAUAGACATT against MTX1, the median seed-adjusted z-score was -0.159. For AGUUUGAUGUUAUCAAUCUTT against PRKAG1, the median seed-adjusted z-score was 0.431. The figure for GCCGAACUAUCUGAGAAUATT against PCDH1 is -0.514; for CGGAAGGUAGUAAACCUUUTT against AMY1A it is 0.272. Next, GCACUUCUCUUAAGGACGATT against UNC13B: -0.0216; CCCUACAUAGGAAACCUGUTT against PKD1L2: -1.17 (active); CGCACGGACUGUACCAUUUTT against ETV2: 0.

Regarding CCAGAUCAGUCCUAGCUUATT against GLIS3, the median seed-adjusted z-score is -0.00906. The figure for ACAUCUCCGAAAUCGCCUATT against SLC2A8 is -0.105.

On to CAGUUAUACUCAGAAGAGATT against ZNF155, for which the median seed-adjusted z-score is 0.698.

Consider CAUGGGUGCUUAUAAGUCATT against IL1A, for which the median seed-adjusted z-score is 1.12 (active). The figure for GGAAGAUCCUCUACCAGAATT against LATS2 is -0.245; for GGCAUUGCUUAAUGAUAUATT against SF3B1 it is -3.65 (active); for CAAGGAGAGGCAUAACGUATT against DNASE1L3 it is 0.0678. On to GGCAUUACGUUUCUAGGUATT against AQP6, for which the median seed-adjusted z-score is 0.008. As to AGAUACUCACGGACAUUAUTT against COASY, the median seed-adjusted z-score is 0. AAAAAUCGCUGGACAUGUATT against DNASE2B: the median seed-adjusted z-score is 0.86.

In the case of CAGGUAUGGUGAACCGUGATT against YES1, the median seed-adjusted z-score was -0.508. The figure for CAAGAGAUAUCAUCGAUUATT against ZRANB3 is 0.0516; for CGAACGAUUUCCCAAGUUATT against NXF1 it is -4.46 (active); for GCCUGUCCCUAGCAUUGUUTT against CES2 it is -0.47.

Take GGUUAGGGCUUGACCCAAATT against HIBADH: the median seed-adjusted z-score was 0.234. Next, GCUUUCGUCAAGUCAAAGATT against TIRAP: -0.431; CUCUAGUCGCGUCAAGUUUTT against NISCH: -0.0757. As to GGAUCUAUCUUAACGACCATT against GAN, the median seed-adjusted z-score is -1.07 (active). Next, GGCUAUUACUCAGUACAGATT against TLN1: -0.0619; CCCUGUUAGUAACGGCAAATT against OBFC2B: -0.061; CACAAGAUAUCAGGAGAAATT against FCRL2: -0.294. For the sequence GGAAAAAUAUCCAGCAAAATT against UBE2E2, the median seed-adjusted z-score is -1.77 (active). In the case of AAAUCUCAAUGGUCGCUAUTT against FCN3, the median seed-adjusted z-score was -0.112. The figure for CAAUAAGACUGAGUUAUUATT against ETNK1 is 0.299. As to CCUACUAUGUGAGCAAUGATT against EEF1G, the median seed-adjusted z-score is -0.206.

Turning to GGUACAAAGCAAUCGGACATT against GUCA2B, the median seed-adjusted z-score is -0.146. The figure for GACCCAUACAGAAAGUAGATT against SSR1 is -0.434; for AGAGGUCUUCGACAAUAAATT against CD9 it is -1.02 (active). Next, CCAAGAGUGAUGCAGAGGATT against CABP4: 0.146; GAAAUUGCCUAUUACUCUUTT against SLC19A2: -0.679. Next, GAAUGAUGAUGCAUGCCUUTT against MS4A10: -0.24; CACAUUAAAGUGUAAAGAATT against PIP3-E: 0.676; GAGCUUGUAUAUGAAGCUATT against PDCD4: -0.0842. Consider CCUUCCCUCUACACCAUCATT against COPZ2, for which the median seed-adjusted z-score was -1.23 (active). The figure for CGGAUACGCUAAAAAUCAATT against B3GNTL1 is 0; for GCACAGGACAGACAGGCUATT against SRC it is -0.0246; for GGAGCAGACGGUGACCAAATT against CIB3 it is 0.234.

Consider CCUCGACCUGGUCACUUUATT against TRMU, for which the median seed-adjusted z-score was 0.0312. Next, CGGAGACCGUACGAAAGUATT against A2M: -1.96 (active); GGUCAUUGCCCGAACAAUATT against BNC1: -0.631. Take GCAUCAUCCAGAACACGGATT against ARHGEF18: the median seed-adjusted z-score is 0.586.

Consider CUAUUAACAUGGUGACAGATT against EIF4A1, for which the median seed-adjusted z-score is -1.05 (active). For CUCCAGAUAUAGACCUCAATT against TRIM22, the median seed-adjusted z-score was 0.363. Next, GAUGACUACUUAGCUCUAATT against FLJ90650: 0.427; GAUCGAAUCUUUAAGGUCUTT against EIF2C1: 0.215; GAUCCAAUGUAAACGUGGATT against GRLF1: 0.0307. Next, CAACUAGUGCAACCAGUAATT against ZNF207: -3.1 (active); GACCGACAUUUGUGAAGAATT against ZNF547: 0.099; AAACCAUCAUGCUGAGGUGTT against FCGR2A: -0.19. The figure for GGUUCUGACAGACAAUGGATT against DPT is 0.073; for GCUCCACCGAGAUUCCUGATT against TCEB1 it is 1.08 (active). On to GCCGGUGCUUUAUCUCAUUTT against GPR87, for which the median seed-adjusted z-score is 0.237. The figure for GCUCCGCAAAUGUGGUUGATT against ZNF714 is 0. Next, AGAUAUUUGUUAUCGCUGUTT against CNBP: -1.14 (active); GCAAGUACCUGUAAUUGAATT against KLF3: 0.628. Next, GCCUCUACAUCUAGUGAUATT against JMJD1C: 0.0338; GUCACGCUAUGAGACCUCATT against E2F1: -0.211; GACAGUAACUUUAAUUCCATT against IDH3A: 0.137. With CCUUAGGAAUGAAAUCGCUTT against SIPA1L1, the median seed-adjusted z-score was 0.0925. The figure for CCUUCUACAGGAUCUCCAATT against ADRA1A is -1.06 (active); for GGCAAACGAGUGUGCUUCATT against FAM47B it is -0.0631.

Regarding GGAGCACAAUAGAUCUGAATT against SEPX1, the median seed-adjusted z-score was -0.0545. For the sequence GGAUGUCAACUGUGCUUUUTT against MED24, the median seed-adjusted z-score is -2.3 (active).
